The test deals with Caspase-7 (Homo sapiens) (UniProt P55210). The experiment in a line: human caspase-7 inhibitors, dose response, selectivity assay for caspase-6 inhibitor project, biochemical, DEVD-R110 fluorescence, cherry-pick (AID 743295).

Potency and affinity values are given separately. Calls of active or inactive are those of the source.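 Rule for the calls: active = compounds lowering caspase 7 signal with dose, half-maximal concentration at most twice the top valid dose; inconclusive = flat fit with 30 to 70% inhibition, or poor fit; inactive = the rest.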

Chain of Caspase-7 (Homo sapiens) (P55210 whole entry, looked up): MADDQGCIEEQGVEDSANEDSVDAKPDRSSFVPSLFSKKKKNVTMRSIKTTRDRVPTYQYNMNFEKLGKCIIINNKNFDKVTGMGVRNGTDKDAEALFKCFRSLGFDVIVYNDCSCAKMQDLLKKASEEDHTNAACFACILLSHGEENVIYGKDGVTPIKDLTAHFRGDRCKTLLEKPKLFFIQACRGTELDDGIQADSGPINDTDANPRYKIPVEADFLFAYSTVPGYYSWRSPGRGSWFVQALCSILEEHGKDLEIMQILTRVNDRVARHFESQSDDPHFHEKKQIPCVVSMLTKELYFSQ

`Cn1cnnc1SCC(=O)Nc1ncc([N+](=O)[O-])s1`: the result was inactive.
The result for `Nc1cc(S(=O)(=O)O)cc([N+](=O)[O-])c1O` reads “inactive”; that for `Nc1ccc(Nc2ccccc2)c(S(=O)(=O)O)c1`, “inactive”.
The same measure for `CCCc1nc2c(=O)n(C)c(=O)nc-2n(C)n1`: “inactive”.
The same measure for `O=C(O)Cc1ccc(-n2cccc2)cc1`: “inactive”; for `O=C(Nc1ccc2nc3n(c(=O)c2c1)CCCCC3)c1c(F)ccc([N+](=O)[O-])c1F`: “inactive”.
Regarding `Cc1cc(C=O)c(C)n1-c1cc(C(=O)O)cc(C(=O)O)c1`, the compound was called inactive.
The same measure for `Cc1ccc(S(=O)(=O)Nc2csc(C)c2C(=O)O)cc1`: “inactive”; for `CCOC(=O)[C@H](Cc1c[nH]c2ccccc12)NC(=O)CN=[N+]=[N-]`: “inactive”.
Take `CO[C@H]1CN(C)C(=O)c2cc(NC(C)=O)ccc2OC[C@@H](C)N(C(=O)CC2CC2)C[C@H]1C`: the result was inactive.
The result for `C/C(CC(=O)N1CCCC1)=N\NC(=O)c1cc2ccccc2cc1O` reads “inactive”.
The same measure for `O=C(COC(=O)c1ccc([N+](=O)[O-])s1)Nc1ccc(F)cc1`: “inactive”; for `Oc1cc(NCCc2cccnc2)cc2cccnc12`: “inactive”; for `COc1cc(-c2ccc(Nc3ccccc3C(=O)O)c(OC)c2)ccc1Nc1ccccc1C(=O)O`: “inactive”.
The same measure for `COc1cc(NC(=O)COC(=O)c2ccc([N+](=O)[O-])s2)cc(OC)c1OC`: “inactive”.
For the compound `COCCN(C(=O)COC(=O)c1cc2c(s1)CCC2)c1c(N)n(Cc2ccccc2)c(=O)[nH]c1=O`, the compound was called inactive.
The result for `O=P(c1ccccc1)(c1ccccc1)c1cc(S(=O)(=O)O)ccc1O` reads “inactive”.
The result for `Cc1c(CCC(=O)O)c(=O)oc2c(C)c(OCc3ccccc3Cl)ccc12` reads “inactive”.
The result for `CNS(=O)(=O)c1cccc(C(=O)OCC(=O)N2c3ccccc3NC(=O)C2(C)C)c1` reads “inactive”.

These data come from PubChem BioAssay AID743295 (Broad Institute, 2014).
